Measurements taken from PubChem BioAssay (NCI).
This is part of a sample that, as a whole, favours compounds with a hit. Of some 79,000 tested, about 15% had one in any assay. The source made the active and inactive calls. Rule as the data show it: active = growth inhibition above about 70%; inactive = the rest.

How the values were obtained:
[1] = NCI Yeast Anticancer Drug Screen. Data for the rad50 strain (AID 155);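 also: 0% = growth of vehicle-only cultures of the same strain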; settings: S. cerevisiae rad50 strain growth inhibition; at 50.0 µM; hits give high values
Procedure, shortened: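 Cells are treated with compound, grown, and their growth is then scored against vehicle-only cultures of the same repair-deficient yeast strain.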

[2] = NCI Yeast Anticancer Drug Screen. Data for the mec2-1 strain (AID 157); settings: S. cerevisiae mec2-1 strain, at 50.0 µM, hits give high values
Procedure, shortened: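 Readout is yeast growth inhibition, normalised to vehicle-treated controls, in the mec2-1 strain exposed to compound.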

[3] = NCI Yeast Anticancer Drug Screen. Data for the sgs1 mgt1 strain (AID 161);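 also: 0% = growth of cultures given vehicle only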; settings: S. cerevisiae sgs1 mgt1 strain, at 50.0 µM, hits give high values
Procedure, shortened: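 Compounds are added to genetically altered yeast, and growth is compared with cultures given vehicle alone to give percent inhibition.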

[4] = NCI Yeast Anticancer Drug Screen. Data for the cln2 rad14 strain (AID 165);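 also: 0% = growth equal to vehicle treated cultures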; settings: S. cerevisiae cln2 rad14 strain, at 50.0 µM, hits give high values
Procedure, shortened: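 Relative to vehicle controls, growth inhibition of compound-treated cln2 rad14 yeast was recorded.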

[5] = NCI Yeast Anticancer Drug Screen. Data for the bub3 strain (AID 167); settings: S. cerevisiae bub3 mutant strain, at 50.0 µM, hits give high values
Procedure, shortened: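 Part of a panel of yeast mutants defective in DNA damage repair or cell cycle regulation. Each strain is grown with compound, and inhibition is calculated relative to solvent-treated cultures.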

[6] = NCI Yeast Anticancer Drug Screen. Data for the mlh1 rad18 strain (AID 175); settings: S. cerevisiae mlh1 rad18 strain growth inhibition; at 50.0 µM; hits give high values
Procedure, shortened: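 Test agents were incubated with a yeast strain of defined genotype (DNA damage repair defect). Inhibition of growth was derived by comparison with vehicle-exposed cultures.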

Measured: growth inhibition

Cc1ccc2c(=O)[nH]cnc2c1
inactive: [1] -10.4% | [2] -23.2% | [3] 4.45% | [4] -7.6% | [5] 2% | [6] -2.15%

CC(=O)Nc1ccc(F)c(F)c1
inactive: [1] 17.8% | [2] -16.7% | [3] 3.2% | [4] -3.95% | [5] -3.35% | [6] 30.8%

CCO[C@H]1c2cc3c(cc2[C@@H](c2cc(OC)c(OC)c(OC)c2)[C@H]2C(=O)OC[C@@H]21)OCO3
inactive: [1] 11.4% | [2] 6.25% | [3] 26.9% | [4] 28.7% | [5] 12.7% | [6] 24.9%

CC1CCc2cc(Br)ccc2N1N (centres undefined)
inactive: [1] 33.1% | [2] 0.85% | [3] -5.35% | [4] 9.8% | [5] -4.8% | [6] 27.8%

COc1cc(NC(C)CCCNC(C)C)c2nccc(C)c2c1 (centres undefined)
inactive: [1] 17.4% | [2] 16.3% | [3] 20.9% | [4] 3.25% | [5] 11.6% | [6] 27.9%

COc1ccc(C2=NN(C(C)=O)C(c3cc(OC)c(OC)cc3N)S2)cc1OC (centres undefined) (tested in a mixture with another compound)
inactive: [1] 16.2% | [2] 17.1% | [3] 32.1% | [4] 19.6% | [5] 12.9% | [6] 30.1%

O=C(O)Cc1ccc(-c2ccccc2)cc1
inactive: [1] 29.1% | [2] 23.6% | [3] 21.2% | [4] 6.45% | [5] 20.5% | [6] 25.4%

COc1ccc(NC(C)=O)c(C(=O)CCNC(C)=O)c1
inactive: [1] -5.85% | [2] -15.4% | [3] -31.1% | [4] -7.4% | [5] -40% | [6] -23.4%

O=C(COC(=O)c1ccccc1)c1ccc(-c2ccccc2)cc1
inactive: [1] -3.25% | [2] 16.3% | [3] 11.8% | [4] 30.4% | [5] 14.2% | [6] 11.7%

Cc1ccc(Cl)c2c1C(=O)c1ccccc1C2=O
inactive: [1] 24.2% | [2] 7.65% | [3] 3.3% | [4] 14.8% | [5] 5.6% | [6] 23.9%

CN(C)CCOc1ccccn1
inactive: [1] 9.45% | [2] -27.4% | [3] -5.35% | [4] 7.75% | [5] -21.7% | [6] 0.3%

CC1CCCC(=O)CC1 (centres undefined)
inactive: [1] 7.35% | [2] 9.85% | [3] -2.85% | [4] 16.3% | [5] -0.45% | [6] 6.5%

COC1(C)COC(C)(OC)CO1 (centres undefined)
inactive: [1] 34.3% | [2] 20.9% | [3] 24.1% | [4] 13.6% | [5] 12.8% | [6] 18.6%

BrC1CCC(Br)C(Br)CCC1Br (centres undefined)
inactive: [1] 46.5% | [2] 54.9% | [3] 55.1% | [4] 31.8% | [5] 60%
active: [6] 70.4%

O=C(O)C1CC2C3CCC2C1C3=O (centres undefined)
inactive: [1] -8.8% | [2] -26.3% | [3] 23.1% | [4] 4.4% | [5] -2.8% | [6] -34.7%

COc1ccc(C(=O)OC2CCCN(C(=O)c3ccc(OC)cc3)C2)cc1 (centres undefined)
inactive: [1] 0.75% | [2] 2.5% | [3] 0.8% | [4] 0.8% | [5] 10.7% | [6] -5.55%

CC(=O)OCC1OC(n2nc(/C=C/c3ccccc3)c(=O)n(-c3ccccc3)c2=S)C(OC(C)=O)C(OC(C)=O)C1OC(C)=O (centres undefined)
inactive: [1] 0.1% | [2] 20.6% | [3] 8.85% | [4] -10.3% | [5] -0.45% | [6] 31.9%

CCC(=O)CCc1ccc2ccccc2c1
inactive: [1] 22.2% | [2] 15.7% | [3] 10.9% | [4] -16.9% | [5] 23.5% | [6] 24.2%

CC(C)C1NC(=O)CC(c2ccccc2)N(N=O)C1c1ccccc1 (centres undefined)
inactive: [1] -29.3% | [2] -9% | [3] -4.85% | [4] -14.9% | [5] -5.9% | [6] -16.8%

Cc1ccc(C2=Nc3ccccc3SC(c3cccc([N+](=O)[O-])c3)C2)cc1 (centres undefined)
inactive: [1] 11.2% | [2] -12.6% | [3] 11.8% | [4] -9.25% | [5] -6.2% | [6] -1.8%

O=C1NC(c2ccccc2Cl)Nc2ccccc21 (centres undefined)
inactive: [1] -1.1% | [2] 4.1% | [3] 5.65% | [4] -32.1% | [5] 5.45% | [6] -27.1%

O=c1onc2n1-c1cc(Cl)ccc1C(=S)N1CSCC21 (centres undefined)
inactive: [1] 1% | [2] 8.15% | [3] 13.5% | [4] 5.4% | [5] 2.5% | [6] 11.6%

NC(=O)c1csc(N)n1
inactive: [1] 4.4% | [2] 3.95% | [3] 0% | [4] 3.55% | [5] 9.3% | [6] -7.7%

CCOC(=O)N[n+]1ccccc1
inactive: [1] 1.65% | [2] 8.2% | [3] 4.35% | [4] -3.4% | [5] 10.8% | [6] 8.1%

CS/N=C(\c1ccccc1)N1CCOCC1
inactive: [1] -38.2% | [2] -5.7% | [3] -4.95% | [4] -21.1% | [5] 4.25% | [6] 5.2%

O=C(Nc1ccc(N=C=S)cc1Cl)c1cc(Br)cc(Br)c1O
active: [1] 94.3% | [2] 96.7% | [3] 95.6% | [4] 97.1% | [5] 96.8% | [6] 94.7%

Cc1ccc2ccccc2c1[N+](=O)[O-]
inactive: [1] 43.5% | [2] 5% | [3] 37.3% | [4] 17.1% | [5] 21.6% | [6] 36.5%

COc1cc(O)c(C(C)c2ccccc2)cc1N=NC(N)=O (centres undefined)
inactive: [1] 17.1% | [2] 16.4% | [3] 19.3% | [4] 32.8% | [5] 43.4% | [6] 45.5%

O=C(O)COc1ccccc1/C=C1/SC(=S)N(c2ccccc2)C1=O
inactive: [1] -1.4% | [2] -10.8% | [3] -7.25% | [4] -41.5% | [5] 0.55% | [6] 1.1%

COc1ccc(O)c(/C=N\N=C\c2cc(OC)ccc2O)c1
inactive: [1] -1.25% | [2] -1.15% | [3] -2.3% | [4] -22.5% | [5] 22.9% | [6] -2.8%

CC(C)=CCC/C(C)=C\COC=O
inactive: [1] 23% | [2] 12.4% | [3] 18.9% | [4] 6.45% | [5] 13.8% | [6] 50.9%

N#C[C@H](c1nc2ccccc2[nH]1)c1nc2ccccc2nc1Cl
inactive: [1] 5.5% | [2] 2.5% | [3] 21.9% | [4] 12.8% | [5] 15.3% | [6] 12.7%

CCN(CC)C(=O)c1c2nc3c(C(=O)N(CC)CC)ccc(C)c3oc-2c(C)c(=O)c1N
inactive: [1] 24.6% | [2] 7.35% | [3] 7.85% | [4] 19.9% | [5] 0.9% | [6] 20.2%

CCN(CC)CCCC#CCN1CCOCC1
inactive: [1] -39.5% | [2] -48.5% | [3] -21.4% | [4] -16.9% | [5] -44.7% | [6] -20.1%

COc1nc2c(nc(N)n2C2OC(CO)C(O)C(O)C2O)c(=O)[nH]1 (centres undefined)
inactive: [1] -26.4% | [2] -8% | [3] -1.5% | [4] 3.45% | [5] 0.95% | [6] 20.9%

O=c1[nH]cc(NCCc2ccccc2)c(=O)[nH]1
inactive: [1] 0.75% | [2] -4% | [3] -17.4% | [4] -50.9% | [5] 7.4% | [6] 1.6%

CC(=O)NC(CCCCNC(=O)OC(C)(C)C)C(=O)O (centres undefined)
inactive: [1] -31.9% | [2] -42.2% | [3] -23.2% | [4] 7.45% | [5] -2.85% | [6] -39.1%

OCCN(CCO)c1ncnc2c1ncn2Cc1ccccc1
inactive: [1] -7.15% | [2] -7.5% | [3] -7.05% | [4] -42.2% | [5] 8.15% | [6] -20.2%

Cc1cc2c(C)n(Cc3ccc(Cl)cc3Cl)nc2c(C#N)c1C
inactive: [1] -11.2% | [2] -7.05% | [3] -9.6% | [4] 20.2% | [5] -2.45% | [6] -3.9%
